# Bioassay records as filed in PubChem BioAssay.
# This excerpt belongs to a sample that is enriched for hits.
# TbPYK inhibitor = qHTS of Trypanosoma Brucei Inhibitors. pyruvate kinase (Trypanosoma brucei), Q57TT1. TbPYK enzyme, Kinase-Glo Plus ATP luminescence, 45 min. Potency, µM (highest dose often 76.8 µM), most hits filed as inhibitors. 410,000 compounds, 0.12% hits; further: nearly all actives have a fitted effect of over 50% in size
#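 Quantitative HTS: titrated library compounds versus trypanosomal pyruvate kinase in TEA buffer (pH 7.2) containing KCl, MgCl2, BSA and Tween-20. Reactions were initiated with ADP, 130 uM final. Kinase-Glo Plus luminescence was read after 45 min at RT.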
# Shiga toxin inh = A qHTS for Small Molecule Inhibitors of Shiga Toxin. 290,000 compounds, 9.2% hits. Vero cells, Shiga toxin protein synthesis inhibition reporter. inhibition, % at 38.7 µM; in the data active means inhibition mostly above about 28%, no sharp cut-off; inactive means mostly below about 43%
# Giardia FBPA inh = qHTS Assay for Inhibitors of Fructose-1,6-bisphosphate Aldolase from Giardia Lamblia. 290,000 compounds, 0.71% hits. Potency, µM (series often up to 59.6 µM), hits mostly inhibitors. AID 2451, 2010. purified Giardia FBPA. A8B2U2; further: nearly all actives have a fitted effect of over 55% in size
# Target sequence (A8B2U2 whole entry, looked up): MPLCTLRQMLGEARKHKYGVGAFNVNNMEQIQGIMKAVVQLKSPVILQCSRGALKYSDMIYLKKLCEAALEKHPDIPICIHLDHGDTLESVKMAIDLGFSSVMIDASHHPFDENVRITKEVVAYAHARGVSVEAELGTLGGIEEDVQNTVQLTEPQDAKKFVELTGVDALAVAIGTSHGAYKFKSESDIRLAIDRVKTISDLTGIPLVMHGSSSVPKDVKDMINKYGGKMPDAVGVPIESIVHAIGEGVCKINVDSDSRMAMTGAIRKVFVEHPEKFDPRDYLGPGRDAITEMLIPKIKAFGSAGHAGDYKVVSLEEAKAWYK
#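 40 nM FBPA preincubated 10 min at RT with compound (up to 57.5 uM final), then substrate plus GAPDH/TPI/NAD/arsenate coupling and diaphorase/resazurin added. Fluorescence read after 20 min at RT, 525/598 nm.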
# Cycloheximide cs = Cycloheximide Counterscreen for Small Molecule Inhibitors of Shiga Toxin; max response, %; AID 2314, 2010; cell reporter, cycloheximide protein synthesis inhibition counterscreen; 300,000 compounds, 12% hits; in the data active means max response mostly above about 13%, no sharp cut-off; inactive means mostly below about 14%; further: read at 38.3 µM for the half of the compounds with a filed dose
# RE007 growth inh = qHTS Assay for Inhibitors of the HIV-1 protein Vpr; 360,000 compounds, 0.21% hits; S. pombe RE007 Vpr strain, BacTiter-Glo ATP luminescence, 24 h; Potency, µM (titrated, usually from 92.2 µM), most hits filed as inhibitors; active means well fitted falling curve with a large enough effect; inconclusive means small, poorly fitted or top-dose-only effect; inactive means no such curve, though single readings can be large or run the other way; further: nearly all actives have a fitted effect of over 50% in size
#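 Fission yeast RE007 carrying one integrated HIV-1 vpr copy, seeded at OD 0.01 in PMG+AL medium with 23 nL pinned compound. Grown 24 h at 30 degrees; viability read by BacTiter-Glo luminescence after 5 min.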
# LmPK inhibitor = qHTS Assay for Inhibitors of Leishmania Mexicana Pyruvate Kinase (LmPK); Potency, µM (doses to about 57.5 µM), most hits filed as inhibitors; 290,000 compounds, 0.37% hits; purified LmPK, Kinase-Glo ATP luminescence, 1 h; Q27686; AID 1721, 2009
#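 Pyruvate kinase activity monitored as ATP production (luciferase luminescence). Conditions: 0.1 nM enzyme, 0.5 mM PEP, 0.1 mM ADP, 1 h, RT; normalized against uninhibited and no-enzyme wells.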
# Numbers stand for hits; n = inactive; u = inconclusive; x = no result given; + = active, no number; [ ] = another dose, or the depositor's remark. Unless noted, the call rests on the fitted dose curve; in most records, active means well fitted curve in the direction sought with a large enough effect; inconclusive means small, poorly fitted or top-dose-only effect, or another doubt; inactive means no such curve, though single readings can be large; an effect the other way counts as inactive or inconclusive.
SMILES,TbPYK inhibitor,Shiga toxin inh,Giardia FBPA inh,Cycloheximide cs,RE007 growth inh,LmPK inhibitor
COc1cccc(NC(=O)N2CCCCCC2)c1,n,46,n,74,n,n
CCOc1ccc(NC(=O)CN2C(=O)C3CCCN3C2=O)cc1 (configuration not stated),n,+,n,15.0,n,n
COc1ccccc1CNC(=O)Cn1c(=O)ccc2cc(S(=O)(=O)N3CCCC3)ccc21,n,x,x,x,x,x
COc1ccc(Cl)cc1Nc1nnc(-c2ccncc2)s1,n,n,n,n,n,n
N#CC1=C(c2ccccc2)/C(=C/c2ccccc2)OC1=O,n,n,n,n,n,n
COc1ccccc1CNC(=O)/C=C/c1ccc(S(=O)(=O)NCc2ccco2)cc1,n,+,n,20,n,n
O=C(COC(=O)C1CC1)Nc1ccc(N=Nc2ccccc2)cc1,n,78.7,n,65.7,n,n
CCCSc1nsc(NC(=O)Nc2ccc(F)cc2F)n1,n,36,n,23,n,n
Cc1nc2cc(C)c(C)cc2s1,n,n,n,21.6,n,n
O=C(N/N=C/c1cccc2ccccc12)c1cccc(F)c1,n,79,n,63,n,n
COc1ccc(-n2c(SC3CCOC3=O)nc3ccccc3c2=O)cc1Cl (configuration not stated),n,n,n,n,n,n
CCOC(=O)N1CCN(CCC(=O)Nc2ccc(OC)cc2)CC1,n,n,n,n,n,n
N#CCSc1ncnc2ccccc12,n,n,n,n,n,n
Cc1cccc(-c2nc(C#N)c(N3CCCCC3)o2)c1,n,37.3,n,27.4,n,n
Cc1cccc(NC(=O)CCNS(=O)(=O)c2ccc3c(c2)CCCC(=O)N3)c1C,n,x,x,x,x,x
O=C(OCc1ccccc1)c1ccc(-c2nnn(Cc3ccccc3F)n2)cc1,n,x,x,x,x,x
O=[N+]([O-])c1ccc(NNC(=S)Nc2ccc(F)cc2)cc1,n,86,u,27,n,n
CCOC(=O)c1c(Nc2cc(C)cc(C)c2)nnc(-c2ccccc2)c1-c1ccccc1,n,x,x,x,x,x
CCc1cccc(NC(=O)c2ccc(CNS(=O)(=O)c3ccc4c(c3)C(C)(C)C(=O)N4C)cc2)c1,n,x,x,x,x,x
COc1ccc(-n2c(C)cc(/C=C3/SC(=O)N(CC(=O)N4CCOCC4)C3=O)c2C)cc1,n,n,u,n,n,n
Cc1ccc(C(=O)NCc2ccco2)cc1,n,n,n,18,n,n
Cc1ccc(Cn2c(=O)c3cccnc3n(Cc3ccc(F)cc3)c2=O)cc1,n,x,x,x,x,x
O=C(O)/C=C/c1ccc(S(=O)(=O)NCc2ccco2)cc1,n,n,n,n,n,n
COc1ccc(C(=O)NCCOc2ccccc2Cl)c(OC)c1OC,n,99,n,54,n,n
O=C(O)c1ccc(N/N=C/C=C/c2ccccc2)cc1,n,54.9,n,42.0,n,n
SMILES,TbPYK inhibitor,Shiga toxin inh,Giardia FBPA inh,Cycloheximide cs,RE007 growth inh,LmPK inhibitor
C=CC[C@H](CC(=O)N(CCO)Cc1ccccc1)C(=O)N[C@H](COC(=O)[C@@H](CC=C)CC(=O)OC(C)(C)C)Cc1c[nH]c2ccccc12,n,x,x,x,n,x
Nc1nnnn1/N=C/c1cccc(O)c1,n,n,n,n,n,n
CCC1S/C(=N/N=C/c2cccs2)NC1=O (configuration not stated),n,n,n,n,n,n
CC(C)N(C(=O)c1nn(C)c2c1CSc1ccccc1-2)C1CCCCC1,n,n,x,n,n,n
COc1ccc(-c2noc(CCC(=O)Nc3ccccc3Cl)n2)cc1OC,n,x,x,x,x,x
CCCOC(=O)c1ccc(NC(=O)c2ccccc2OC)cc1,n,86,n,26,n,n
Cc1ccc2oc(C(=O)N(Cc3ccccc3F)C3CCS(=O)(=O)C3)c(C)c2c1 (configuration not stated),n,x,x,x,x,x
CCCC(=O)Nc1ccc2oc(-c3ccc(OC)c(Br)c3)nc2c1,n,n,n,22,n,n
O=C(O)c1cc(N/N=C/c2cccnc2)ccc1Cl,n,133.2,n,62.9,n,n
C/C(CC(=O)Nc1ccc2c(c1)OCCO2)=N\NC(=O)C(=O)Nc1ccccc1C,n,n,n,n,n,n
NC(=O)C1CCN(c2nc(-c3ccccc3-c3ccccc3)cs2)CC1,n,x,x,x,x,x
CCOC(=O)c1[nH]c2ccccc2c1NC(=S)Nc1cccc(C)c1C,n,n,n,28.7,n,n
O=C(NCc1ccco1)c1cc2ccccc2c(=O)o1,n,148.5,n,66.5,n,n
CC(C)(C)c1ccc(C(=O)N/N=C/c2ccccn2)cc1,n,84.7,n,45.4,u,n
CCOC(=O)Cc1csc(NC(=O)Nc2ccc(F)cc2)n1,n,n,n,12,n,n
COc1ccc(CCN(C)C(=O)c2cnc(C)cn2)cc1OC,n,n,n,n,n,n
Cc1ccc(C2=NCCn3c2c2ccc(C(F)(F)F)cc2[n+]3[O-])cc1,n,x,x,x,n,x
O=C(/C=C/c1ccccc1F)c1cccc([N+](=O)[O-])c1,n,+,n,n,n,n
COc1ccc(Cl)cc1NC(=O)CCc1c(C)nc2c(c1C)c(=O)n(C)c(=O)n2C,n,x,x,x,x,x
Cc1ccc(C(c2nnnn2C2CCCC2)N2CCc3ccccc32)cc1 (configuration not stated),n,n,n,22,x,n
Oc1ccccc1N1CCN(C(=S)NCCc2ccccc2)CC1,n,31.5,n,27.2,n,n
O=C(Nc1ccc(F)c(Cl)c1)c1ccccc1,n,x,x,x,n,x
c1nc2nc(Nc3ccc(N4CCOCC4)cc3)nc(NC3CCCCC3)c2[nH]1,x,n,n,n,x,x
CS(=O)(=O)N(CC(=O)NC1CCCC1)c1ccc(Oc2ccccc2)cc1,n,n,n,n,n,n
Cc1c(-c2nc(-c3ccc(C(C)(C)C)cc3)no2)n(C)oc1=O,n,161.3,n,60.3,n,n
SMILES,TbPYK inhibitor,Shiga toxin inh,Giardia FBPA inh,Cycloheximide cs,RE007 growth inh,LmPK inhibitor
O=C(Nc1ccc(-c2nc3ccccc3o2)cc1)C1CCCO1 (configuration not stated),n,73,n,37,u,16µM
COc1ccc(CCNC(=O)COC(=O)Cc2ccccc2)cc1,n,n,n,n,x,n
COc1ccc(N2C(=O)CC(C3CCCO3)C2=O)cc1 (configuration not stated),n,n,n,n,n,n
Cc1ccc(NC(=O)CN(c2ccc(Cl)cc2)S(=O)(=O)c2cc([N+](=O)[O-])ccc2Cl)c(C)c1,n,n,n,n,n,n
CN(C)S(=O)(=O)c1ccc(C(=O)Nc2ccc3ncccc3c2)cc1,n,41,n,32,n,n
C=CCN1C(=O)C2(NNc3ccccc3O2)c2ccccc21 (configuration not stated),n,n,n,n,n,n
O=C(NNC(=O)c1ccccc1F)c1ccc2[nH]c(=O)c(=O)[nH]c2c1,n,41,n,34,n,n
CS(=O)(=O)Nc1ccccc1C(=O)NCCSc1ccccc1,n,n,n,n,n,n
